Screening data: PubChem, National Center for Advancing Translational Sciences (NCATS)
HEK293 tox: HEK 293 cell cytotoxicity | HEK 293 viability, ATP luminescence (CellTiter-Glo), 48-72 h | Potency, µM (series often up to 115 µM), usual class: inhibitors | 94,000 tested, 6.6% active | AID 1345083; active means well fitted curve in the direction sought with a large enough effect; inconclusive means small, poorly fitted or top-dose-only effect, or another doubt; inactive means no such curve, though single readings can be large; an effect the other way counts as inactive or inconclusive; further: nearly all actives have a fitted effect of over 60% in size
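ATP-coupled CellTiter-Glo luminescence served as viability read-out, recorded 10 min after reagent addition at room temperature. HEK 293 cells, 250 cells/well, had been incubated with pintool-transferred compound for 48 or 72 hr at 37 degree Celsius.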
hNpr1 antagonist: human Npr1 receptor antagonism; Potency, µM (doses to about 46.3 µM), most hits filed as inhibitors; HEK293 hNpr1 GloSensor cGMP, ANP-stimulated luminescence; 76,000 tested, 1.6% active; further: nearly all actives have a fitted effect of over 60% in size
Target sequence (P16066 whole entry, looked up): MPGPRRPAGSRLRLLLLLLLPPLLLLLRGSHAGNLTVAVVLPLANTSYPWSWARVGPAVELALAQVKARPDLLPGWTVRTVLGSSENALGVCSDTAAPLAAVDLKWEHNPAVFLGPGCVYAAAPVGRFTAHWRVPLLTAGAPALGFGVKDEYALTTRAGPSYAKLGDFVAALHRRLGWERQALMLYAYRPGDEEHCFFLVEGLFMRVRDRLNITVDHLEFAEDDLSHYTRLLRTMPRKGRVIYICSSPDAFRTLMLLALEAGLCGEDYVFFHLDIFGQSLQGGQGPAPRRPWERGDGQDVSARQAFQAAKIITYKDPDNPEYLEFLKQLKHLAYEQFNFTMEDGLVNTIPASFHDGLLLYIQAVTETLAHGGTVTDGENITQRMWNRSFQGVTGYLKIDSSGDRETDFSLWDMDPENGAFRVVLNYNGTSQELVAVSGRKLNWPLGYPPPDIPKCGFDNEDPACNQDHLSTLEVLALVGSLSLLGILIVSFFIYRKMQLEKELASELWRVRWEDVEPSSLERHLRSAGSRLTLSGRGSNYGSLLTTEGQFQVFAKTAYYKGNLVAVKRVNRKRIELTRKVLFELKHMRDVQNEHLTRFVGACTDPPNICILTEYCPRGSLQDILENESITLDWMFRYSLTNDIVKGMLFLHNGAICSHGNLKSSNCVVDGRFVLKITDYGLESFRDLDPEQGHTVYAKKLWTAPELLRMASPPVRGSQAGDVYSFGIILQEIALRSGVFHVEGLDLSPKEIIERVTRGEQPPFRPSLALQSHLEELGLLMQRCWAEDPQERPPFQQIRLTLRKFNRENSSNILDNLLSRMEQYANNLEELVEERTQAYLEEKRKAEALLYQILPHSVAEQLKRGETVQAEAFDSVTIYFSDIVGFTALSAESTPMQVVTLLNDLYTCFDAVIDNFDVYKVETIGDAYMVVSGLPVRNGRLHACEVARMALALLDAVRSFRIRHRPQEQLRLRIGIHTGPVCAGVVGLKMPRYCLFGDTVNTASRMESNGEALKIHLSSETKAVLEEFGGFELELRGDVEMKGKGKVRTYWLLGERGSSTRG
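Compound pre-incubated 30 min at room temperature on GloSensor-loaded HEK293 cells stably carrying hNpr1 and the pGS-40F cGMP biosensor. Stimulation uses hNppA at 0.1 nM final; luminescence is taken at baseline and 20 min post-agonist.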
Luciferase inh: inhibitors of firefly (Photinus pyralis) luciferase; purified P. pyralis luciferase, luminescence, biochemical; AID 1347043; 76,000 tested, 2.5% active; Potency, µM (titrated, usually from 115 µM), most hits filed as inhibitors; active means well fitted curve in the direction sought with a large enough effect; inconclusive means small, poorly fitted or top-dose-only effect, or another doubt; inactive means no such curve, though single readings can be large; an effect the other way counts as inactive or inconclusive; further: nearly all actives have a fitted effect of over 65% in size
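Luminescence read by CCD imager after adding enzyme (10nM final) to wells holding compound, titrated in qHTS. Substrates 10uM each D-luciferin and ATP; buffer 50mM Tris acetate pH 7.5, 10mM Mg acetate, Tween-20, BSA.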
3T3 cytotox: cytotoxic compounds in NIH 3T3 cells. NIH 3T3 viability, CellTiter-Glo ATP luminescence, 48-72 h. Potency, µM (doses to about 96.7 µM), hits mostly inhibitors. 94,000 tested, 4.3% active. AID 1345082; active means well fitted curve in the direction sought with a large enough effect; inconclusive means small, poorly fitted or top-dose-only effect, or another doubt; inactive means no such curve, though single readings can be large; an effect the other way counts as inactive or inconclusive; further: nearly all actives have a fitted effect of over 55% in size
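NIH 3T3 cells at 400 cells/well received 23 nL of compound by pintool and were incubated 48 or 72 h at 37 °C. Viability was read as ATP-coupled CellTiter-Glo luminescence.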
Npr1 antag conf: confirmation of human Npr1 natriuretic peptide receptor antagonists | Potency, µM (doses to about 57.6 µM), actives largely listed as inhibitors | HEK293 hNpr1 cGMP GloSensor luminescence, ANP-stimulated | 1,400 tested, 76% active | shares compounds with hNpr1 antagonist | AID 1347044; further: nearly all actives have a fitted effect of over 70% in size
NPR2 antag: selectivity test of Npr1 antagonists against human Npr2; shares compounds with hNpr1 antagonist; HEK293 hNpr2 GloSensor cGMP luminescence, CNP-stimulated; Potency, µM (top dose mostly 57.6 µM), hits mostly inhibitors; 1,400 tested, 67% active; further: nearly all actives have a fitted effect of over 70% in size
FLuc counter: FLuc enzyme inhibition, Npr1 counter-screen; shares compounds with hNpr1 antagonist; purified FLuc enzyme, luminescence, Km substrate; Potency, µM (highest dose often 57.6 µM), most hits filed as inhibitors; 1,400 tested, 0.7% active; AID 1347047; active means well fitted curve in the direction sought with a large enough effect; inconclusive means small, poorly fitted or top-dose-only effect, or another doubt; inactive means no such curve, though single readings can be large; an effect the other way counts as inactive or inconclusive
GloSensor ctrl: counter-screen for Npr1 antagonists: GloSensor control cell line; shares compounds with hNpr1 antagonist; HEK293 GloSensor cGMP, SNP-stimulated, luminescence; Potency, µM (series often up to 57.6 µM), usual class: inhibitors; 1,400 tested, 69% active; AID 1347051; further: nearly all actives have a fitted effect of over 70% in size
A number is an active result; . = inactive; ? = inconclusive; / = not tested or not shown. Compounds with a hit are over-represented: about 11% of the library has one in this group of screens. Unless noted, the call rests on the fitted dose curve.

SMILES | HEK293 tox | hNpr1 antagonist | Luciferase inh | 3T3 cytotox | Npr1 antag conf | NPR2 antag | FLuc counter | GloSensor ctrl
Cc1ccc(OCC(=O)N2CCC(Cc3nc(-c4ccc(F)cc4)no3)CC2)cc1 | ? | 7.94µM | . | ? | 10.9µM | 12.2µM | . | 9.68µM
COc1ccc(OC)c(NC(=O)Cn2c(N3CCc4ccccc4C3)nc(C)cc2=O)c1 | 32µM | ? | . | 28µM | ? | ? | . | ?
C[S+](=O)([O-])CCn1ncc2cc(OCc3cccc(-c4ccc(Cl)cc4)c3)ccc21 | ? | ? | . | ? | 31.4µM | 31.4µM | ? | 35.3µM
O=C(Cc1ccc(Cl)cc1)N1CCC(N2CC3CC(C2)[C@H]2CCCC(=O)N2C3)CC1 (stereo partly specified) | . | . | . | . | / | / | / | /
O=C(c1ccccc1F)N1CCN(C(=O)c2nnn3c2COC(c2ccc(Cl)cc2)C3)CC1 (stereo unspecified) | ? | 14.1µM | . | ? | 27.3µM | ? | . | ?
O=C1CCCN1CCCN1C(=O)[C@H]2CN(Cc3ccccc3OC(F)(F)F)C[C@H]2C1=O | . | . | . | . | / | / | / | /
Cc1ccc(CN2CC[C@H](c3nnc(-c4ccccc4)o3)C2)cc1 | ? | . | ? | ? | / | / | / | /
COc1ccccc1-c1cc(C(=O)Nc2ccc(F)cc2)c2cnn(C)c2n1 | ? | / | / | . | / | / | / | /
CN(Cc1cccc2cnccc12)C(=O)c1cc(COc2ccc(F)cc2F)on1 | ? | 11.2µM | . | ? | 24.3µM | 21.7µM | . | 19.3µM
CCOc1ccccc1C1NC(=O)N(CC(=O)Nc2cccc(C(C)C)c2)C2=C1C(=O)OC2 (stereo unspecified) | ? | ? | . | ? | ? | ? | . | ?
COc1ccc(Cc2nc3nccc(-c4ccc5c(c4)OCCCO5)n3n2)cc1 | ? | . | . | ? | / | / | / | /
COc1ccc(CCC(=O)N2CCC(Cc3nc(-c4ccc(OC)cc4)no3)CC2)cc1 | ? | 11.2µM | . | ? | 17.2µM | 17.2µM | . | 12.2µM
Cc1ccc(NC(=O)CN2C(=O)NC(c3ccc(Cl)cc3)C3=C2COC3=O)c(Cl)c1 (stereo unspecified) | 45µM | ? | . | ? | ? | . | . | .
c1cncc(COc2cc3c(cn2)NCCN(Cc2ccc4[nH]ccc4c2)C3)c1 | ? | 8.9µM | . | ? | 20µM | 22µM | . | 20µM
O=C1c2cc(N3CCOCC3)nc(-c3cccc(F)c3)c2CN1Cc1ccccc1 | ? | ? | . | ? | 28µM | ? | . | ?
COC1CN(C2CCN(C(=O)c3cccc4[nH]ccc34)CC2)C12CCOCC2 (stereo unspecified) | . | / | / | . | / | / | / | /
O[C@H]1[C@H](NCC2CCCC2)[C@@H](C2CCCCC2)C[C@H]1O | ? | . | . | . | / | / | / | /
CC(=O)N1CCC(C(=O)N2CCC(c3ccccc3)CC2)CC1 | . | / | / | . | / | / | / | /
O=C(NC1CC1)c1nc(-c2cccc(C(F)(F)F)c2)c2ccccn12 | ? | . | . | ? | / | / | / | /
O=C(c1cc(CN2CCOCC2)on1)N1CCC(c2nc(C3CCOCC3)no2)C1 (stereo unspecified) | . | . | . | . | . | . | . | .
CC1(c2ccccc2)N(Cc2ccccc2C#N)C(=O)OC12CCN(Cc1ccccc1F)CC2 (stereo unspecified) | ? | . | . | ? | / | / | / | /
CN(Cc1cccnc1)c1nc2c(c(=O)[nH]1)CCN(Cc1ccc(Cl)cc1F)CC2 | ? | 11µM | . | ? | 15µM | 17µM | . | 9.7µM
CC(C)CNC(=O)N1CCC(N2C(=O)C3(CCCCC3)C2c2ccncc2)CC1 (stereo unspecified) | . | . | . | . | / | / | / | /
COc1ccc(C(=O)N2CCN(C(=O)c3nnn4c3COC(c3ccc(Cl)cc3)C4)CC2)c(C)c1 (stereo unspecified) | ? | 10µM | . | ? | 19µM | 19µM | . | 14µM
Cc1cc(C)n(CCC(=O)N2Cc3ccccc3OC3(CCN(C(C)C)CC3)C2)n1 | . | / | / | . | / | / | / | /
SMILES | HEK293 tox | hNpr1 antagonist | Luciferase inh | 3T3 cytotox | Npr1 antag conf | NPR2 antag | FLuc counter | GloSensor ctrl
O=C(C[C@@H]1CCNC[C@@H]1Cc1cc(CC2CCCCC2)on1)NCc1ccccc1 | ? | 14µM | . | 32µM | 20µM | 28µM | . | 18µM
Cc1ccccc1CN1CC[C@@H]2OCC(=O)N(C(C)C)[C@H]2CC1 | ? | 7.94µM | . | . | 7.89µM | 12.5µM | . | 6.27µM
COc1cccc(CCC(=O)N2CCC(Cc3nc(-c4cccc(OC)c4)no3)CC2)c1 | ? | 15.8µM | . | ? | 21.7µM | 21.7µM | . | 17.2µM
COc1ccc(C(=O)N2CCC(Cc3nc(C(C)C)no3)CC2)cc1OC | ? | ? | . | . | / | / | / | /
O=C(c1cc(-c2cc(Cl)cc(Cl)c2)c2cccn2n1)N1CCN(c2ncccn2)CC1 | . | / | / | ? | / | / | / | /
COc1cccc(CC(=O)N2CCCn3nc(C)c(-c4ccccc4-c4ccccc4)c32)c1 | ? | ? | . | 79µM | ? | 31µM | . | .
CCC1=C(C(=O)OC)C(c2ccc(C)cc2C)N2C(CC(=O)N3CCCC3)=CSC2=N1 (stereo unspecified) | ? | ? | . | . | / | / | / | /
COc1ccc(N2CCN(c3nc(C(=O)NCc4ccco4)cs3)CC2)cc1 | ? | . | . | ? | / | / | / | /
Cc1ccc(C(=O)N2CCC3(CC2)C(=O)N(C)c2ccccc23)cc1C | ? | . | . | . | / | / | / | /
CN(C)c1cccc(-c2cnc3[nH]cc(CC(=O)N4CCOCC4)c3c2)c1 | 79µM | 32µM | . | ? | 22µM | 28µM | ? | 25µM
COc1ccc(C2Cn3nnc(-c4noc(C5CCCCC5)n4)c3CO2)cc1 (stereo unspecified) | . | . | . | . | ? | ? | . | .
COc1ccc(CCCNc2cc(C3CC(O)C3)ncn2)cc1 (stereo unspecified) | ? | 10µM | . | . | 19µM | 19µM | . | 14µM
O=C(c1ccncc1)N1CCN(c2ccnc3ccnn23)CC1 | . | / | / | . | / | / | / | /
CCS(=O)(=O)c1ccc2oc([C@H]3CCN(Cc4cccc(Cl)c4)C3)nc2c1 | 45µM | ? | . | ? | 35µM | 35µM | . | ?
CCc1ccc(CNC(=O)c2cc3c(N4CCCC4)nc(C)cn3n2)cc1 | ? | . | . | ? | / | / | / | /
